# Experiments:
# Assay in all cases: DAPPL (digital affinity profiling via proximity ligation, sequencing); 10 mM Tris-HCl pH 7.5, 50 mM NaCl, 1 mM DTT, 4% glycerol, room temperature, 30 min; GST-TFs on glutathione beads, 16-mer random dsDNA library, 0.1% formaldehyde crosslink after washing; high values mean tight binding
# FEV = biological target: T1, FEV (Homo sapiens, UniProt Q99581 1-238); conditions: protein: recombinant; tags: N-terminal GST; dsDNA, one strand shown
# T1 sequence: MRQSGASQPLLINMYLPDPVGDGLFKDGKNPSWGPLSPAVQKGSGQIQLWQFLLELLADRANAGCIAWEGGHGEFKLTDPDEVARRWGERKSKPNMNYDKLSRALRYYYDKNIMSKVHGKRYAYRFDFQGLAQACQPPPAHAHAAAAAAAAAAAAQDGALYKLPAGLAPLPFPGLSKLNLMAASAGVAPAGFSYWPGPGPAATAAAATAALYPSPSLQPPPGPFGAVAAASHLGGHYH
# In short: (§1)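 GST fusions of human transcription factors were expressed in yeast and captured with glutathione beads. Once given DNA barcodes and pooled alongside a tag-only sample, they were incubated for 30 min at room temperature with 200 nmole of a random double-stranded 16-mer DNA library in Tris/NaCl/DTT/glycerol buffer, then washed, crosslinked (0.1% formaldehyde), proximity-ligated, PCR-amplified and sequenced on an Illumina NextSeq500. The binding signal of each hexamer is its read frequency for a factor divided by its frequency for the tag-only sample.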
# ETV5 = ETV5 (Homo sapiens, UniProt P41161 1-510); conditions: protein: recombinant; tags: N-terminal GST; dsDNA, one strand shown
# In short: as §1
# HSF1 = HSF1 (Homo sapiens, UniProt Q00613 1-529); conditions: protein: recombinant; tags: N-terminal GST; chain copies: 3; dsDNA, one strand shown
# In short: as §1
# SPIC = biological target: T2, SPIC (Homo sapiens, UniProt Q8N5J4 1-248); conditions: protein: recombinant; tags: N-terminal GST; dsDNA, one strand shown
# T2 sequence: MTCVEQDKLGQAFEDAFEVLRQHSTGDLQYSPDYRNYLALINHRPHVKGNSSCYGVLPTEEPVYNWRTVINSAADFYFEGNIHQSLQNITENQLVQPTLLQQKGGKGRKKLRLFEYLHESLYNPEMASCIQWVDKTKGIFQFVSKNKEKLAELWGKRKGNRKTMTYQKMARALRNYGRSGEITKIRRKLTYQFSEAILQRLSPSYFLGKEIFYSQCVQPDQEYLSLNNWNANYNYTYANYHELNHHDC
# In short: as §1
# ELF4 = ELF4 (Homo sapiens, UniProt Q99607 1-663); conditions: protein: recombinant; tags: N-terminal GST; dsDNA, one strand shown
# In short: as §1
# ELK4 = biological target: T3, ELK4 (Homo sapiens, UniProt P28324-2 1-405); conditions: protein: recombinant; tags: N-terminal GST; dsDNA, one strand shown
# T3 sequence: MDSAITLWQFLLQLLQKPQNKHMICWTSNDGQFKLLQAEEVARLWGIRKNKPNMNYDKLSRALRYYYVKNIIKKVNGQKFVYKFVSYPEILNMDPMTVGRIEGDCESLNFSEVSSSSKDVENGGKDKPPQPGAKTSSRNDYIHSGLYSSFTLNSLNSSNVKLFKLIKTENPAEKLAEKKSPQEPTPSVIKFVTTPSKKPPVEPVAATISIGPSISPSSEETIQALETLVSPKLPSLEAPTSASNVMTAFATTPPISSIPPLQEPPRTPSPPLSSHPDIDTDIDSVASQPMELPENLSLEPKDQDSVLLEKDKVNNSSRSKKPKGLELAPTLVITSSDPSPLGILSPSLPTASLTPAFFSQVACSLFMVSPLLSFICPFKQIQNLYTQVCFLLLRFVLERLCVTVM
# In short: as §1
# ETV2 = biological target: T4, ETV2 (Homo sapiens, UniProt O00321 1-342); conditions: protein: recombinant; tags: N-terminal GST; dsDNA, one strand shown
# T4 sequence: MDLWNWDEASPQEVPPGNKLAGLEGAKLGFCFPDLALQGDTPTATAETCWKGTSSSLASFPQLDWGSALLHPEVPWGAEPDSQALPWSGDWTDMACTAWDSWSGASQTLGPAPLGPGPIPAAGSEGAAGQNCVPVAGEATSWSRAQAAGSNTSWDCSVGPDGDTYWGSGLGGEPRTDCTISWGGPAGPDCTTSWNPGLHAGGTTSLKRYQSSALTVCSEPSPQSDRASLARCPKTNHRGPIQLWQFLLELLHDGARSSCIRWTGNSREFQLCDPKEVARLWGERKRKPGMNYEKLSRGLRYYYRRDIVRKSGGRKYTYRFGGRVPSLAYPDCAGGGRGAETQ
# In short: as §1
# ELF3 = biological target: T5, ELF3 (Homo sapiens, UniProt P78545 1-371); conditions: protein: recombinant; tags: N-terminal GST; dsDNA, one strand shown
# T5 sequence: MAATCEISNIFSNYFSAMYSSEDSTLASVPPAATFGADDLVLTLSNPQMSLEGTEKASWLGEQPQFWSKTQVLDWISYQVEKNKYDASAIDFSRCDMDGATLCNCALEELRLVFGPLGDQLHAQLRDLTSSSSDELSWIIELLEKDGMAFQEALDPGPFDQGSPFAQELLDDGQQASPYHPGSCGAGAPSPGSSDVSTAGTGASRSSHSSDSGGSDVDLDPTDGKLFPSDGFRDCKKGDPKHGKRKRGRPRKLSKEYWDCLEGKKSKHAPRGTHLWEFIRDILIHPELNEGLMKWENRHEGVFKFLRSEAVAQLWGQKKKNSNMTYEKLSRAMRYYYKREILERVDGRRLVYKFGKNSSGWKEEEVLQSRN
# In short: as §1
# CRX = CRX (Homo sapiens, UniProt O43186 1-299); conditions: protein: recombinant; tags: N-terminal GST; dsDNA, one strand shown
# In short: as §1
# ETV1 = ETV1 (Homo sapiens, UniProt P50549 1-477); conditions: protein: recombinant; tags: N-terminal GST; dsDNA, one strand shown
# In short: as §1
# ERF = biological target: T6, ERF (Homo sapiens, UniProt P50548 1-548); conditions: protein: recombinant; tags: N-terminal GST; dsDNA, one strand shown
# T6 sequence: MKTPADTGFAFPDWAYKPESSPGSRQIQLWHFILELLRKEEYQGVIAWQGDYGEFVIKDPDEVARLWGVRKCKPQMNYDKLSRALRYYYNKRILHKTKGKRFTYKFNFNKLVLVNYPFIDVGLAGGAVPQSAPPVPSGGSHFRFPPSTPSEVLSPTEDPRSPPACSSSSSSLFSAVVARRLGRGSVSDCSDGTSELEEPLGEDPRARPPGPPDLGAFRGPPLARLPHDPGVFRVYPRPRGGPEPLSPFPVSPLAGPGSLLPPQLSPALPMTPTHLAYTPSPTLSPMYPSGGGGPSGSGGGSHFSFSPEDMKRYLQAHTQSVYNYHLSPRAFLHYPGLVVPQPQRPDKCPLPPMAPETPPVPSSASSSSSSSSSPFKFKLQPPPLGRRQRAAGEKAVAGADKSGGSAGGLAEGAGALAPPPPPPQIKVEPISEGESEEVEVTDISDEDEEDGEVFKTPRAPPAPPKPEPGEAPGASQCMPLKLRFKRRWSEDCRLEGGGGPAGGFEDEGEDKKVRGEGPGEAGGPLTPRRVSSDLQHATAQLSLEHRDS
# In short: as §1
# ETV3L = biological target: T7, ETV3L (Homo sapiens, UniProt Q6ZN32 1-361); conditions: protein: recombinant; tags: N-terminal GST; dsDNA, one strand shown
# T7 sequence: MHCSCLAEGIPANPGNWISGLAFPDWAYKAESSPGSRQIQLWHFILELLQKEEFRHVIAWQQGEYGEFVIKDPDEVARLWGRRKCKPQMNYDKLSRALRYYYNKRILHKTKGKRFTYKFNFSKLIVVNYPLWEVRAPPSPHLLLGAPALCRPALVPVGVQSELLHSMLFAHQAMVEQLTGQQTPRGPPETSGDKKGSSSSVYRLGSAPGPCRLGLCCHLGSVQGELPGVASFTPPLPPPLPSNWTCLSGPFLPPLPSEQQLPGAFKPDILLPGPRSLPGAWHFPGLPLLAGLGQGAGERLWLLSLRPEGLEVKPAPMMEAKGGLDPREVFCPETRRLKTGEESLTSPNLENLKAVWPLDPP
# In short: as §1
# ETS2 = biological target: T8, ETS2 (Homo sapiens, UniProt P15036 1-469); conditions: protein: recombinant; tags: N-terminal GST; dsDNA, one strand shown
# T8 sequence: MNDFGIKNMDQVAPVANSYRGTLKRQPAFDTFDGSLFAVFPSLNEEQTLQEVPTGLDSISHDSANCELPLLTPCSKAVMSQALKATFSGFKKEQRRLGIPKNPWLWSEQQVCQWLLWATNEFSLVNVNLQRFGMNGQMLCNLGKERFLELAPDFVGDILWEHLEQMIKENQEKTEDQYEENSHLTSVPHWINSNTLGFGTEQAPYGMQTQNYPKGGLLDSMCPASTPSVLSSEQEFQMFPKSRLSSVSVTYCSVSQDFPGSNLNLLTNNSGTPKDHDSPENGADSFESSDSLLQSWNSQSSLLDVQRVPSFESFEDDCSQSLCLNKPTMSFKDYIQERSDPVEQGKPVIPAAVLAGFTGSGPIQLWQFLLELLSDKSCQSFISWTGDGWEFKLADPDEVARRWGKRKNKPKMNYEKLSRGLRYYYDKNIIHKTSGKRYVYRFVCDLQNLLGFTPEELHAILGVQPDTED
# In short: as §1
# SPDEF = biological target: T9, SPDEF (Homo sapiens, UniProt O95238 1-335); conditions: protein: recombinant; tags: N-terminal GST; dsDNA, one strand shown
# T9 sequence: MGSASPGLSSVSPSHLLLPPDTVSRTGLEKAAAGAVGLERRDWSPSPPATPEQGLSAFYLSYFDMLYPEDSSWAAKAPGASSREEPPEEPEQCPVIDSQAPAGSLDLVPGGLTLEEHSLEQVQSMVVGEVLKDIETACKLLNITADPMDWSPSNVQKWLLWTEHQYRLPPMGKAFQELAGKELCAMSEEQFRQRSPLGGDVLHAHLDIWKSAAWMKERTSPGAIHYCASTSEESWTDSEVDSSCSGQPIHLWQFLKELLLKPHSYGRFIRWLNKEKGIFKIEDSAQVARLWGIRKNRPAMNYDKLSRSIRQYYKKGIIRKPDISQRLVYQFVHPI
# In short: as §1
# ETV7 = biological target: T10, ETV7 (Homo sapiens, UniProt Q9Y603 1-341); conditions: protein: recombinant; tags: N-terminal GST; dsDNA, one strand shown
# T10 sequence: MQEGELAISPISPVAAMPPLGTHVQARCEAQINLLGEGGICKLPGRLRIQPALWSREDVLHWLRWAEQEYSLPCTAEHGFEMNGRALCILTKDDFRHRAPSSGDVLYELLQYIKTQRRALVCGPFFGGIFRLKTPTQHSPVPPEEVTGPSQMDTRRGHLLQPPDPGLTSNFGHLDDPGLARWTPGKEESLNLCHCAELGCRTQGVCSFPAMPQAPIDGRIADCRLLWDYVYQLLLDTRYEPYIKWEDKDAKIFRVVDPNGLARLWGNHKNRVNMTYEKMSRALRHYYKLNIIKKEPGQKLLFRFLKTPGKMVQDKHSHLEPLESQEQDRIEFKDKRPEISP
# In short: as §1
# ELF5 = biological target: T11, ELF5 (Homo sapiens, UniProt Q9UKW6-2 1-255); conditions: protein: recombinant; tags: N-terminal GST; dsDNA, one strand shown
# T11 sequence: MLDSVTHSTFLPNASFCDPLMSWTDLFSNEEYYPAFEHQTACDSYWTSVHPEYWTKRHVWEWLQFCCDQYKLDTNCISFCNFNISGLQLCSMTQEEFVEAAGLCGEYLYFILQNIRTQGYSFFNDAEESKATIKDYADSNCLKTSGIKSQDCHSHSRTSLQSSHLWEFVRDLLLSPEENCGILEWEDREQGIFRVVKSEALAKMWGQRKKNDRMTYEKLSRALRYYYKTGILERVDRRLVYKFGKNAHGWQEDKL
# In short: as §1
# ETV3 = biological target: T12, ETV3 (Homo sapiens, UniProt P41162-2 1-143); conditions: protein: recombinant; tags: N-terminal GST; dsDNA, one strand shown
# T12 sequence: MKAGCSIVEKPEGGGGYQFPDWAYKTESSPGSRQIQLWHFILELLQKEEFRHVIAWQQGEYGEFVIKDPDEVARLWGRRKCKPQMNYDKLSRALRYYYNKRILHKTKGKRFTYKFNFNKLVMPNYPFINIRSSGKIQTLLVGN
# In short: as §1
# ETV6 = ETV6 (Homo sapiens, UniProt P41212 1-452); conditions: protein: recombinant; tags: N-terminal GST; dsDNA, one strand shown
# In short: as §1
# ETV6, sequence (P41212 whole entry): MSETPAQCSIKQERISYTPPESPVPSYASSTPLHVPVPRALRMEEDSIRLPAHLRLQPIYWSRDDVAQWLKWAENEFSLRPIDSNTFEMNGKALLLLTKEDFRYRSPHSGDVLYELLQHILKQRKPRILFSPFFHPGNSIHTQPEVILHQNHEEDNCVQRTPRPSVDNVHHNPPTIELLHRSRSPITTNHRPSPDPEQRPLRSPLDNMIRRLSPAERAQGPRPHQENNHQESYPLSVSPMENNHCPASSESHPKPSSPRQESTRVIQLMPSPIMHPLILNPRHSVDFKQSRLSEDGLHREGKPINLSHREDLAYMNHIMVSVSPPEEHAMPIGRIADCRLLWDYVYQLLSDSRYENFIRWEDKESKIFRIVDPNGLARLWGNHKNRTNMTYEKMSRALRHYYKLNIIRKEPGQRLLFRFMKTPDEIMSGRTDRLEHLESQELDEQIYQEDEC
# ETV5, sequence (P41161 whole entry): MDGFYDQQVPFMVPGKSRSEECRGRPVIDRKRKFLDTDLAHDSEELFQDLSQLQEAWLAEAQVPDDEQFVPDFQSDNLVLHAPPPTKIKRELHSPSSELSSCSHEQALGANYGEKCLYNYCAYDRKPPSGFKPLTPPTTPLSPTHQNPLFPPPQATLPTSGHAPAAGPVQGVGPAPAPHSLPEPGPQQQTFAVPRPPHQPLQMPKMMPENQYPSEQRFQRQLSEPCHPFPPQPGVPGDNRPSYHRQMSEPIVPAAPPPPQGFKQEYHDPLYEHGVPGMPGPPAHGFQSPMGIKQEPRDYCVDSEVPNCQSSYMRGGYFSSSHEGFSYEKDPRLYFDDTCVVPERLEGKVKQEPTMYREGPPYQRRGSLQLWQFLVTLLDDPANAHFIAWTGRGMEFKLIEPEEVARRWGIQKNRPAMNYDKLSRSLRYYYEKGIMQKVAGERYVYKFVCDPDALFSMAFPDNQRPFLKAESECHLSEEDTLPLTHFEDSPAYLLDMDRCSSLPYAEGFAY
# CRX, sequence (O43186 whole entry): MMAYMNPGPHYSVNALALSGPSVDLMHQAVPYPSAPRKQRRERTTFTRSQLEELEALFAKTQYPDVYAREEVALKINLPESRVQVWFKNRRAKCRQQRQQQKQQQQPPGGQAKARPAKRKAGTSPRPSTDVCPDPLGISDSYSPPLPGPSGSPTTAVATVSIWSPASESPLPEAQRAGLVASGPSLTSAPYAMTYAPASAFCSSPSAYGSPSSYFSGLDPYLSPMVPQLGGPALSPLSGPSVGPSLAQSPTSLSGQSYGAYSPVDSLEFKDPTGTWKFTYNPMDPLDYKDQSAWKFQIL
# ETV1, sequence (P50549 whole entry): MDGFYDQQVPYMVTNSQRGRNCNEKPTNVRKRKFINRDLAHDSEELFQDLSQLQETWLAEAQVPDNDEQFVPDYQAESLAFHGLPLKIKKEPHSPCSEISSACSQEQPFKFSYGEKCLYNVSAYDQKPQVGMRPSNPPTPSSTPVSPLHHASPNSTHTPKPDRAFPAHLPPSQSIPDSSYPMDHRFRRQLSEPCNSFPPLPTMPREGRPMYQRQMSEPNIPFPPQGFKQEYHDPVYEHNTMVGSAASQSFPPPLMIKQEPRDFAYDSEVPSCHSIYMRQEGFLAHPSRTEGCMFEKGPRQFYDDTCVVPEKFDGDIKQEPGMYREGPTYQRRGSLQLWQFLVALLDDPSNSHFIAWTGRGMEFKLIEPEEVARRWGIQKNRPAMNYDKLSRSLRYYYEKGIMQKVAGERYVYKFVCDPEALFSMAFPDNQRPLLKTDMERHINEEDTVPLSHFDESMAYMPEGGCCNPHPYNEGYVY
# ELF4, sequence (Q99607 whole entry): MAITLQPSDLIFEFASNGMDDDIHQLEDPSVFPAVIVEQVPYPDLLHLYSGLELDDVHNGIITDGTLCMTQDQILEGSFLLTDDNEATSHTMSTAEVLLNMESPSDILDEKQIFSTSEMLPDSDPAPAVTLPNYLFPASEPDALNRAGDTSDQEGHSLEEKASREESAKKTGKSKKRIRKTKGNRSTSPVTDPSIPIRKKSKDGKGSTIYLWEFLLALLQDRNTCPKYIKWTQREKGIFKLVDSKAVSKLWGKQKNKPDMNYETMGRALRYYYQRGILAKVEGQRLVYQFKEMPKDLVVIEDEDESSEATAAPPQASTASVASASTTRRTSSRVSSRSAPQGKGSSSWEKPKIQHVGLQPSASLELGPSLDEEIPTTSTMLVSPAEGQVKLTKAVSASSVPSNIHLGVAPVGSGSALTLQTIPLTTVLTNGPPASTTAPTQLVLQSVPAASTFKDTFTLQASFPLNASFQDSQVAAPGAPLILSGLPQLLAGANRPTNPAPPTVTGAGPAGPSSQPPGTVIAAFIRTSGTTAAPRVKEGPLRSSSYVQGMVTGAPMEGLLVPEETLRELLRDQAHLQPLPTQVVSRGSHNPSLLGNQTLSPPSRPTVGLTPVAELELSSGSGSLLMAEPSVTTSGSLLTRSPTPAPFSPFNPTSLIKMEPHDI
# HSF1, sequence (Q00613 whole entry): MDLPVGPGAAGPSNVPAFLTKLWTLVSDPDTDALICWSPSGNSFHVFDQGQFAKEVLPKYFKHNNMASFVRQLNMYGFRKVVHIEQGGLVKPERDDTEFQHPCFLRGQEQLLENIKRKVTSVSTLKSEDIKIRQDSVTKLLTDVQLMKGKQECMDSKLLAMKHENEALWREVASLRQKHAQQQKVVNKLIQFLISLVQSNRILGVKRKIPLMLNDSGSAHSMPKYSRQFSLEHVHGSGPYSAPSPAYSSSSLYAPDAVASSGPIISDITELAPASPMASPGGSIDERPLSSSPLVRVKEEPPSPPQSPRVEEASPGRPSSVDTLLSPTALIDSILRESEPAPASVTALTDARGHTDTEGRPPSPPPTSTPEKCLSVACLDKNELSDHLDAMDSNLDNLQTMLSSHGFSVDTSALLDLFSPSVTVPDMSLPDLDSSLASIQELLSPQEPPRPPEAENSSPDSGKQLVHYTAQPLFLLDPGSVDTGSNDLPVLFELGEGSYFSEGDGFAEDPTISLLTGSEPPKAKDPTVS
sequence,measurement,setting,value
TTTGCA,binding signal,FEV,"1.18 fold enrichment (6-mer frequency, TF over GST control)"
same,binding signal,ETV5,"1.22 fold enrichment (6-mer frequency, TF over GST control)"
same,binding signal,HSF1,"1.26 fold enrichment (6-mer frequency, TF over GST control)"
same,binding signal,SPIC,"1.23 fold enrichment (6-mer frequency, TF over GST control)"
same,binding signal,ELF4,"1.29 fold enrichment (6-mer frequency, TF over GST control)"
same,binding signal,ELK4,"1.3 fold enrichment (6-mer frequency, TF over GST control)"
same,binding signal,ETV2,"1.24 fold enrichment (6-mer frequency, TF over GST control)"
same,binding signal,ELF3,"1.28 fold enrichment (6-mer frequency, TF over GST control)"
same,binding signal,CRX,"1.48 fold enrichment (6-mer frequency, TF over GST control)"
same,binding signal,ETV1,"1.29 fold enrichment (6-mer frequency, TF over GST control)"
same,binding signal,ERF,"1.13 fold enrichment (6-mer frequency, TF over GST control)"
same,binding signal,ETV3L,"1.31 fold enrichment (6-mer frequency, TF over GST control)"
same,binding signal,ETS2,"1.14 fold enrichment (6-mer frequency, TF over GST control)"
same,binding signal,SPDEF,"1.23 fold enrichment (6-mer frequency, TF over GST control)"
same,binding signal,ETV7,"1.21 fold enrichment (6-mer frequency, TF over GST control)"
same,binding signal,ELF5,"1.24 fold enrichment (6-mer frequency, TF over GST control)"
same,binding signal,ETV3,"1.26 fold enrichment (6-mer frequency, TF over GST control)"
same,binding signal,ETV6,"1.32 fold enrichment (6-mer frequency, TF over GST control)"
